Data on five compounds can be found in PubChem BioAssay AID1777 (Sanford-Burnham Center for Chemical Genomics, 2009).

Out of some 280,000 compounds screened, about 50 (0.02%) were called active. No stated cut-off is given here; in the data, active means activation above about 50% (passing the limit was not always enough); inactive means the rest. Only a selection was taken, and actives are over-represented in it overall. Potency and affinity values are given separately.

The experiment deals with Kappa-type opioid receptor (Homo sapiens) (UniProt P41145). In words: KOR agonists, beta-arrestin recruitment, primary screen, cell-based, luminescence, uHTS (AID 1777). The note with it: at 10 µM, active compounds read high. (In general: Arrestin recruitment assays detect the binding of arrestin to an activated receptor.)
Chain of Kappa-type opioid receptor (Homo sapiens) (P41145 whole entry, looked up): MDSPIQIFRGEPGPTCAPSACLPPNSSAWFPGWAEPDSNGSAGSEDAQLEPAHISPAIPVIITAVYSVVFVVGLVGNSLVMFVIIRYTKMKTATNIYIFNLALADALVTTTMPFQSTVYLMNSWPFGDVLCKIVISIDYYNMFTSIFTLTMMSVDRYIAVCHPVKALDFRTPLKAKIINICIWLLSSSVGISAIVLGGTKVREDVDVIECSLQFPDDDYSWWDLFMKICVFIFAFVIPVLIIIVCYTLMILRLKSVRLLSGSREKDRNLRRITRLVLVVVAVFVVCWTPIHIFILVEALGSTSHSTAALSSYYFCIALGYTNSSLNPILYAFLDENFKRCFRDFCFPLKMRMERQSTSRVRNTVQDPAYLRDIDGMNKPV
On to `CCN1C(=O)N(CC)C(=O)C2(Cc3ccccc3N3CCN(c4ccccc4)CC32)C1=O` (stereo not given), for which the activation is 2.7% (inactive). `COc1ccc(C(CNC(=O)Cc2ccc(Cl)c(Cl)c2)N(C)C)cc1` (stereo not given): the activation was -2.4% (inactive). Regarding `COC(=O)N1CCN(C(=O)Cc2ccc(Cl)c(Cl)c2)C(CN2CCCC2)C1` (stereo not given), the activation was 91.3% (active). Turning to `COc1ccc2nc(/N=C/c3c(O)n(-c4cccc(Cl)c4)c(=O)[nH]c3=O)sc2c1`, the activation is 2.9% (inactive). For `COc1ccc(C(CNC(=O)Cc2ccc(Cl)c(Cl)c2)N2CCCCC2)cc1` (stereo not given), the activation is -2.4% (inactive).
